Screen size: about 340,000 compounds; about 240 (0.071%) were called active. For the sample, actives were picked, then their nearest neighbours and some compounds at random. Unmarked numbers belong to inactive results.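 Rule for the calls: active = activation above the mean of all tested compounds plus 3 SD, set per screening campaign (cut at about 17% in these data); inactive = the rest.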
What follows are compounds tested against Insulin-degrading enzyme (Homo sapiens) (UniProt P14735) (assay: enhanced cellular IDE Abeta cleavage – fluorescence polarization, HEK cells, FAbeta-B substrate, primary screen (AID 493087)). Settings: at 5.96 µM, active compounds read high, 0% vehicle, 100% cell-free pure enzyme wells.
Insulin-degrading enzyme (Homo sapiens), sequence (P14735 whole entry, looked up): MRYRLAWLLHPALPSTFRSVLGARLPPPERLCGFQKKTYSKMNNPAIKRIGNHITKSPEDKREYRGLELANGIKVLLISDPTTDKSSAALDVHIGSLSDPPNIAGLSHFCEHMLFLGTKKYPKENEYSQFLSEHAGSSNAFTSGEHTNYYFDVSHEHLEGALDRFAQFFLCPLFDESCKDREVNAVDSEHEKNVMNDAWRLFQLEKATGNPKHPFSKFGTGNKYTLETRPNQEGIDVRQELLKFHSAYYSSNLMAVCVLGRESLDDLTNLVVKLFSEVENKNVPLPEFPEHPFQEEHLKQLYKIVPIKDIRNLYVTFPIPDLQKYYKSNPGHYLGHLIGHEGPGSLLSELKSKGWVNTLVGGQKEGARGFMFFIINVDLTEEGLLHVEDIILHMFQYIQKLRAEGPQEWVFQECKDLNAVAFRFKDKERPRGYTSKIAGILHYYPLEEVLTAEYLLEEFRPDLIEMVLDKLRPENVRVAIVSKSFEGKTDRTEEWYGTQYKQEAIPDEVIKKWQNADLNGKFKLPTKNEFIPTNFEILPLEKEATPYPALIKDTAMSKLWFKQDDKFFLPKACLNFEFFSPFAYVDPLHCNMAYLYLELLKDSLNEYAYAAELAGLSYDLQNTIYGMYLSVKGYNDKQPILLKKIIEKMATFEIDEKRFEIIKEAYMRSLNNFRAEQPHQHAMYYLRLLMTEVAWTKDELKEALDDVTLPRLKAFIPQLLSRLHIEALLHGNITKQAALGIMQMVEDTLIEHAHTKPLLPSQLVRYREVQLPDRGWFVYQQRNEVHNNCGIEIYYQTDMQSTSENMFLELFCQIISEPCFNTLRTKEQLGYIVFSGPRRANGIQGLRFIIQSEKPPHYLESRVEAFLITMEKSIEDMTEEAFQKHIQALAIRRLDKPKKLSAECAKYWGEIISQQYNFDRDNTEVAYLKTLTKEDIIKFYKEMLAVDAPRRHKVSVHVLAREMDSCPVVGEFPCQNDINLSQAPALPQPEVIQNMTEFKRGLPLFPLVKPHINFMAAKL
`CN1CCC(=NNC(=O)CN(c2cccc(Cl)c2)S(C)(=O)=O)CC1` gave an activation of 2.41%.
For `O=C(CN1C(=O)NC(Cc2ccccc2)(Cc2ccccc2)C1=O)NCC1CCCCC1`, the activation was 2.02%.
In the case of `CCc1cc(=O)oc2cc(OCC(=O)N3CCCc4ccccc43)ccc12`, the activation is reported as -2.67%.
Compound `O=C(CN1C(=O)CC(c2ccccc2)=Nc2ccccc21)NC1CCCCC1` has an activation of 1.38%.
Compound `CC12CCCCC1=CC(=O)CC2` (configuration not stated) has an activation of 3.28%.
In the case of `Cc1ccc(S(=O)(=O)N2CC(C)N(S(C)(=O)=O)C2)cc1` (configuration not stated), the activation is reported as 2.36%.
Work on `COCC1CCN(C(=O)CCc2nnc(C3(c4ccc(Cl)cc4)CCC3)o2)C1` (configuration not stated) yielded an activation of 0.92%.
With `CCC(Cc1ccccc1)NS(=O)(=O)c1ccc2c(c1)NC(=O)CS2` (configuration not stated) the activation was 4.18%.
For `CN1CCN(CCCNC(=O)c2ccc(/C=C3\Oc4ccccc4N(Cc4ccc(Cl)cc4)C3=O)cc2)CC1`, the activation was -0.17%.
In the case of `CCN1CCN(CCNC(=O)c2ccc(/C=C3/Sc4ccccc4N(Cc4cccc(C)c4)C3=O)cc2)CC1`, the activation is reported as 24.8% (active).
`O=C(NCCCN1CCOCC1)c1ccc2c(c1)N(Cc1cccc(F)c1)C(=O)c1ccccc1S2` showed an activation of 0.8%.
With `CCC1CCCCN1C(=S)Nc1ccc(C(C)=O)cc1` (configuration not stated) the activation was 1.79%.
`CCOC(=O)c1cc2c(=O)n3ccccc3nc2n(CC(C)C)c1=NC(=O)c1c(-c2c(F)cccc2Cl)noc1C` was tested, and the activation was 1.41%.
With `CC1(C)CC(N2CCN(C(c3ccccc3)c3ccccc3)CC2)=CC(=[N+]2CCCCC2)C1` the activation was 0.04%.
In the case of `Oc1c(CN2CCOCC2)ccc(CN2CCOCC2)c1O`, the activation is reported as -3.83%.
Compound `c1ccc2c(c1)CCc1snnc1-2` has an activation of 2.79%.
For `NC1=NOC(=O)C1C1CCCCC1` (configuration not stated), the activation was 5.24%.
`COC(=O)Nc1ccc(S(=O)(=O)N(C)CC(F)(F)C(F)F)cc1` gave an activation of 3.58%.
`Brc1ccc(/C=N/N2CCN(C3c4ccccc4-c4ccccc43)CC2)s1` was tested, and the activation was -7.03%.
`CCc1ccc(C(=O)NNC(=O)C2CCN(c3ncnc4sc(C)c(C)c34)CC2)cc1` was tested, and the activation was -11.5%.
In the case of `COc1ccc(C(=O)NCCn2nc(C)cc2C)cc1OC1CCN(C(C)=O)CC1`, the activation is reported as 1.62%.
`O=c1nc(N2CCOCC2)nc2n1CCO2` was tested, and the activation was -0.31%.
For `Cc1ccc(S(=O)(=O)/N=C(\CN2CCOCC2)N2CCOCC2)cc1`, the activation was -5.66%.
Compound `COc1cc2[nH]c(O)c(C=O)c2cc1OC` has an activation of -5.21%.
Compound `COc1ccc(C(=O)Nc2cc(C)ccc2NC(=O)COc2ccccc2)cc1` has an activation of 0.16%.
`Cc1ccc(O)c(NC(=S)NC(=O)COc2ccc(Br)cc2)c1` was tested, and the activation was 18.1% (active).
For `CCS(=O)(=O)c1ccc(O)c(NC(=O)COc2ccc(Cl)cc2)c1`, the activation was 0.73%.
For `Cc1cc(C)n2nc(C(=O)Nc3cccc(S(=O)(=O)N4CCOCC4)c3)nc2n1`, the activation was 1.61%.
`COc1ccc([C@H]2CC(=O)C=C(/C=C/c3ccc(Cl)cc3)C2)cc1` was tested, and the activation was 3.83%.
`COCc1cc(C)n(CC(=O)NCC2CCCO2)c(=O)c1C#N` (configuration not stated) gave an activation of -1.81%.
Work on `COc1ccc(CCNC(=O)COC(=O)C2CC2C)cc1` (configuration not stated) yielded an activation of 3.39%.
Work on `O=C(CCCCCCCC(=O)N1CCCCC1)N1CCCCC1` yielded an activation of -0.9%.

Reference: PubChem BioAssay AID493087 (The Scripps Research Institute Molecular Screening Center, 2011)
